Compound activity deposited in PubChem by Broad Institute.
In the library only some 2.3% were active in any assay of this set; here they are far more common.
PDI turbidity: inhibitors of human protein disulfide isomerase; P07237; PDI insulin aggregation turbidity, A650, 90 min; inhibition, % at 10 µM; 0.052% of 350,000 active;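 active means mean inhibition across replicates of 30% or more, whatever share of single replicates reach that level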
Target sequence (P07237 whole entry, looked up): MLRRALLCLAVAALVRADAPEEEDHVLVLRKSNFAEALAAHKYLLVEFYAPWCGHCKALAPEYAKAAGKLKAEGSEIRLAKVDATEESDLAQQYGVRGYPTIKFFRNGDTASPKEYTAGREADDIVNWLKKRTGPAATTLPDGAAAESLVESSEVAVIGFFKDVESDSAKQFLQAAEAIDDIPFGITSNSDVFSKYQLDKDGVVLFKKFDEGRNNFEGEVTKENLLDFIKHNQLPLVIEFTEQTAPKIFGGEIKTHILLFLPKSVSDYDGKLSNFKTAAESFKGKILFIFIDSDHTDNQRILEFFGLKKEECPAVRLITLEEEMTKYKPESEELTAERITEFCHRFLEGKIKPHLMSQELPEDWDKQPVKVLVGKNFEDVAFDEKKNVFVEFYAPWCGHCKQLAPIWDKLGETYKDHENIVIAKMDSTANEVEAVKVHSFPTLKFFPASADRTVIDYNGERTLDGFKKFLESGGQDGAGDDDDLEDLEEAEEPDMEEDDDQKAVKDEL
Rtt109 HAT inh: C. albicans Rtt109 histone acetyltransferase inhibition; Q5AAJ8; inhibition, % at 34.9 µM; purified Rtt109/Vps75, ThioGlo CoA-SH fluorescence, 4 h; AID 540336; 0.16% of 330,000 active;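 active means inhibition of at least 50% in every replicate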
DENV2 CPE rescue: protects cells from dengue virus 2 cytopathic effect; DENV2-infected cells, cytopathic effect rescue, plate reader; CPE inhibition, % at 9.99 µM; 1.7% of 350,000 active; AID 651640; in the data active means CPE inhibition above about 20%, passing the limit was not always enough; tested in BHK-21 cells;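 further: 0% = median of neutral control wells and 100% = median of positive control wells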
SIRT5 inh: blocks human SIRT5 desuccinylation of peptide | Q9NXA8 | Purified SirT5, succinyl-peptide AMC, trypsin-coupled fluorescence | inhibition, % at 15 µM | 1.1% of 330,000 active | AID 652115; in the data active means inhibition above about 15%
ERp5 inh: blocks human ERp5 reductase activity on insulin | ERp5 insulin aggregation, absorbance 650 nm, 90 min | inhibition, % at 9.99 µM | 0.05% of 350,000 active | AID 651711;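 active means mean replicate inhibition above about 25%, with every replicate also reaching it, limit read from the data, passing the limit was not always enough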
Starred values were filed as active, the others as inactive; ? = inconclusive; · = not tested or not shown; ! = not active in a repeat.

SMILES | PDI turbidity | Rtt109 HAT inh | DENV2 CPE rescue | SIRT5 inh | ERp5 inh
CCCNC(=O)N[C@@H]1C=C[C@@H](CC(=O)NC2CCCCC2)O[C@@H]1CO | · | · | 5.4 | 0.1 | -4.3
COCC(=O)Nc1ccc2c(c1)[C@@H]1C[C@H](CC(=O)NCc3ccccc3OC)O[C@H](CO)[C@@H]1O2 | · | · | -0.2 | -0.3 | ·
C[C@@H]1CCCCO[C@@H](CN(C)S(=O)(=O)c2cn(C)cn2)[C@H](C)CN([C@@H](C)CO)C(=O)c2cc(NC(=O)c3ccncc3)ccc2O1 | · | · | -0.9 | 3.7 | -4.2
CC(C)NC(=O)Nc1ccc2c(c1)C(=O)N([C@H](C)CO)C[C@@H](C)[C@H](CN(C)C(=O)c1ccncc1)OCCCC[C@H](C)O2 | · | · | 2.6 | 0.0 | -2.1
Cc1ccc(CN2C(=O)CCC2(C)c2nnnn2-c2c(C)cccc2C)cc1 (stereo not given) | · | · | -4.2 | 16.1* | -6.5
Cc1ccccc1-c1ccc2c(c1)O[C@H](CN(C)C(=O)Nc1ccc(F)cc1)[C@H](C)CN([C@H](C)CO)S2(=O)=O | · | · | -10.5 | 15.7* | -0.1
CO[C@H]1CN(C)C(=O)c2cc(NC(=O)c3ccccc3F)ccc2OC[C@H](C)NC[C@H]1C | · | · | 4.6 | -0.8 | -1.4
C/C=C/c1ccc2c(c1)O[C@H](CN(C)Cc1cccc(F)c1)[C@@H](C)CN([C@@H](C)CO)S2(=O)=O | · | · | 3.3 | 17.4* | ·
CC(C(=O)Nc1ccc(C(=O)O)c(O)c1)N1C(=O)/C(=C\c2ccco2)SC1=S (stereo not given) | 8.7 | 11.5 | · | · | ·
CC(C)C[C@@H](CNCC(=O)[C@H](CC(C)C)NC(=O)c1[nH]cnc1C(=O)N[C@@H](C)CN)NC(=O)c1nc[nH]c1C(=O)N[C@@H](CC(=O)O)C(=O)O | 4.0 | -2.1 | 86.9* | · | -4.1
CCOC(=O)[C@]12CCCC=C1N(CCC1=CCCCC1)C(=O)[C@H](CC(=O)NCc1ccc(OC)c(OC)c1)C2 | · | · | 38.0* | 2.4 | 5.0
O=C(Cc1ccncc1)NCC[C@@H]1CC[C@H](NC(=O)Nc2cccc(F)c2)[C@@H](CO)O1 | · | · | 2.7 | 2.3 | 5.3
COC(=O)c1c(CC[C@@H](CO)NC(=O)N[C@H](Cc2ccccc2)Cn2cc(-c3ccccn3)nn2)oc(C(C)=O)c1C(=O)OC | · | · | 31.0* | -10.7 | -1.0
O=C(O)c1c2c(nc3ccccc13)/C(=C/c1cccc([N+](=O)[O-])c1)CCC2 | -4.7 | 0.9 | -1.9 | 97.1* | -7.0
CCS(=O)(=O)Nc1ccc2c(c1)C(=O)N(C)C[C@H](OC)[C@H](C)CN[C@H](C)CO2 | · | · | 21.2* | -7.2 | 3.5
Nc1ccc(N2CCOCC2)c2nonc12 | 66.3* | · | 2.6 | -5.9 | 22.1
CCC(=O)N1CC2(C1)[C@@H](c1ccccc1)[C@@H](CO)N2CC1CCOCC1 | · | · | -4.5 | -0.5 | 0.5
COc1ccc(NC(=O)Nc2cccc3c2O[C@H](CN(C)S(=O)(=O)c2ccccc2)[C@H](C)CN([C@@H](C)CO)C3=O)cc1 | · | · | 80.1* | 2.5 | -4.7
CC(C)CC#Cc1ccc2c(c1)O[C@@H](CN(C)C)[C@H](C)CN([C@H](C)CO)S2(=O)=O | · | · | 9.7 | 0.3 | -10.5
CC(C)Cn1c(=O)c2ccccc2n2c(CCC(=O)O)nnc12 | 1.3 | -6.7 | 70.2* | -3.0 | 3.2
Cc1cc2c3c(c1)C1(C(=O)N3C(C)(C)CC2C)C(C#N)=C(N)Oc2n[nH]c(C)c21 (stereo not given) | 38.4* | 0.6 | · | · | ·
CCNC(=O)Nc1ccc2c(c1)C(=O)N(C)[C@H]1CC[C@H](CC(=O)Nc3ccc(C)cc3)O[C@@H]1CO2 | · | · | 15.4 | 1.2 | -4.1
C[C@@H]1CN([C@H](C)CO)S(=O)(=O)c2ccc(/C=C/c3ccccc3)cc2O[C@@H]1CN(C)C(=O)Nc1cc(F)ccc1F | · | · | -2.8 | 25.1* | -1.4
COc1ccc(NC(=O)Nc2ccc3c(c2)CC(=O)N([C@H](C)CO)C[C@H](C)[C@@H](CN(C)C(=O)Nc2ccc(F)cc2)O3)cc1 | · | · | 9.3 | 4.2 | 2.1
CO[C@@H]1CN(C)C(=O)c2cc(NC(=O)CC(F)(F)F)ccc2OC[C@@H](C)N(CC2CC2)C[C@H]1C | · | · | 10.1 | · | 9.3
SMILES | PDI turbidity | Rtt109 HAT inh | DENV2 CPE rescue | SIRT5 inh | ERp5 inh
CC=Cc1ccc2n(c1=O)C[C@@H]1[C@@H](CO)[C@H](C(=O)N3CCCCC3)[C@H]2N1Cc1ccccn1 (mixture of isomers) | · | · | -0.5 | -21.7 | 7.7
C[C@@H]1CN([C@@H](C)CO)S(=O)(=O)c2ccc(C#CCN(C)C)cc2O[C@H]1CN(C)Cc1ccccc1 | · | · | 23.8* | 3.4 | 5.6
CO[C@@H](CN(C)S(=O)(=O)c1cn(C)cn1)[C@H](C)CN(C(=O)Nc1ccc(F)cc1)[C@@H](C)CO | · | · | -0.3 | 0.2 | -1.1
O=C(CN1C(=O)C2CC=C(Cl)CC2C1=O)Nc1ccc(C(=O)O)cc1 (stereo not given) | 3.2 | 2.9 | · | · | ·
COCc1cccc(-c2csc(C(N)c3ccc(F)c(F)c3)n2)c1 (stereo not given) | 4.0 | · | 21.1* | · | 1.6
COc1ccc2c3c([nH]c2c1)[C@@H](CO)N(C(=O)C1CCOCC1)CC31CN(C)C1 | · | · | 89.7* | · | ·
CC(=O)N[C@H]1C=C[C@H](CC(=O)NCc2ccc(Cl)cc2)O[C@H]1CO | · | · | 32.0* | -3.6 | -5.5
CNc1cccc(-c2ccccc2C(C)=O)n1 | -48.9 | · | 8.5 | -0.4 | 3.4
O=C(C[C@@H]1C=C[C@@H](NC(=O)c2ccccn2)[C@H](CO)O1)NCc1cccc(F)c1 | · | · | 35.9* | -1.4 | 0.9
C/C=C/c1ccc([C@H]2[C@@H](CO)N3CCCCN(S(=O)(=O)c4ccccc4)C[C@@H]23)cc1 | · | · | 114.6* | 3.5 | -3.8
CCc1ccc(Nc2n[n+](-c3ccccc3)c(-c3ccc(C(=O)O)cc3)s2)cc1 | 2.2 | 3.6 | 22.9* | · | -0.6
CCN(CC)c1ccc(/C=N/N2CCN(Cc3ccc(C)cc3)CC2)c(O)c1 | 4.9 | 11.1 | -3.6 | 20.1* | -2.0
COc1ccc2c3c([nH]c2c1)[C@@H](CO)N(C(=O)Nc1ccccc1F)CC31CCN(C(C)=O)CC1 | · | · | -2.8 | · | 5.3
Cn1cnc(CCNC(=O)C[C@@H]2CC[C@H]3[C@@H](COC[C@@H](O)CN3C(=O)C3CC3)O2)c1 | · | · | -13.6 | 1.6 | -1.0
O=C(COC(=O)c1cnccn1)c1ccc([N+](=O)[O-])cc1 | -17.0 | 136.9* | -3.6 | 1.8 | -1.0
CC(=O)c1ccc(N2CCN(CC(O)COC(c3ccccc3)c3ccccc3C)CC2)cc1 (stereo not given) | -2.5 | -4.0 | -0.3 | 5.8 | 3.8
N#C[C@@H]1[C@@H](c2ccc(/C=C/c3ccccc3)cc2)[C@@H](CO)N1C(=O)C1CCC1 | · | · | -10.5 | 1.8 | -0.5
COc1ccc(C#Cc2ccc([C@H]3[C@H](CO)N4CCCCN(C(=O)Nc5ccc(F)cc5)C[C@@H]34)cc2)cc1 | · | · | -5.9 | -3.8 | 5.5
CC(=O)N(C)C[C@H]1Oc2ncc(C#Cc3ccc(F)cc3)cc2C(=O)N([C@H](C)CO)C[C@H]1C | · | · | 2.8 | -2.8 | -1.0
Cc1cc(C)c(OCC(=O)NCC(C)(C)N2CCOCC2)c(C)c1 | 7.4 | -8.1 | ? | 30.1* | 0.7
COc1cc(NC(=O)c2cc(S(=O)(=O)N3CCCCC3)ccc2N2CCOCC2)cc(OC)c1OC | 5.3 | 6.9 | 62.7* | -0.6 | -2.2
COc1ccc(NC(=O)COc2cccc3c2CCN(Cc2cccnc2)C3=O)cc1 | -1.1 | 5.0 | ? | 16.8* | -5.7
CO[C@H]1CN(C)C(=O)c2ccc(NC(=O)C3CCCC3)cc2OC[C@H](C)N(C)C[C@H]1C | · | · | -3.2 | -1.5 | -1.0
